The entries come from a sample that favours hits as a whole.
RBX1-CUL1 inh: inhibitors of human ROC1-CUL1 ubiquitin ligase activity | 140,000 tested, 0.6% active | E3 ubiquitin-protein ligase RBX1 (Homo sapiens) + Cullin-1 (Homo sapiens), P62877+Q13616 | in vitro K48 di-Ub FRET, acceptor:donor ratio, 45 min | AID 1347404, 2020 | inhibition, % at 10 µM; in the data active = inhibition above about 25%
Active calls of the source: *.

SMILES	RBX1-CUL1 inh
Cc1c(C(=O)NC2CCN(Cc3ccccc3)C2)cnn1-c1ncc2c(n1)-c1ccccc1SC2 (centres undefined)	3
O=C1NN(c2ccccc2)C(=O)/C1=C/c1ccccc1OCc1ccc(Cl)c(Cl)c1	17
O=c1c(N2CCOCC2)c(SCc2ccccc2)cnn1Cc1ccccc1	8
COc1ccc(N2CCN(c3nc(N4CCCC4)nc(N4CCCC4)n3)CC2)cc1	5
O=C1NN(c2ccc(F)c(Cl)c2)C(=O)/C1=C\c1ccc(F)cc1	77*
O=C(CSc1nc(-c2ccccc2)c(-c2ccccc2)[nH]1)c1ccc(O)c(O)c1O	101*
CC(C)(C)CN1CCC(C2CCN(C(=O)c3ccnc(N)c3)CC2)C1 (centres undefined)	6
Cc1c(N2C(=O)/C(=C/c3ccc(Cl)cc3Cl)SC2=S)c(=O)n(-c2ccccc2)n1C	-2
CC1=Nc2ncnn2C(c2ccc(Cl)cc2)C1C(=O)Nc1ccccc1C (centres undefined)	-4
C=CCN1C(=O)/C(=C\c2c(OCC)ccc3ccccc23)SC1=S	4
CCOc1ccc(/C=c2/sc3n(c2=O)C(c2cc(OC)ccc2OC)C2=C(N=3)c3ccccc3CC2)cc1 (centres undefined)	7
Cc1cc(C)n(Cc2nc(-c3c(C)ncc4c3CCN(CC3CC3)C4)no2)n1	37*
Cc1nn(C)c(C)c1CCC(=O)NCc1nc(-c2ccc(NC(=O)Cc3ccccc3)cc2)oc1C	39*
COc1cc(C2C(C(=O)c3cc4ccccc4o3)C(=O)C(=O)N2c2nc3c(C)cc(C)cc3s2)ccc1OCc1ccccc1 (centres undefined)	4
O=C(NCCc1cccs1)c1ccc(S(=O)(=O)N2CCOCC2)cc1	6
Cc1ccc(N2CCN(CC(=O)Nc3ccc(Br)cc3)CC2)cc1Cl	5
COc1cc(/C=c2\sc3n(c2=O)C(c2ccccc2)C2=C(N=3)c3ccccc3CC2)cc(OC)c1O (centres undefined)	5
CC(=O)Nc1ccc(-n2cccc2)cc1	-3
Nc1nc(N)c2sc3nc(-c4cccs4)cc(-c4ccc(F)cc4)c3c2n1	6
CCOC(=O)C1C(=O)/C(=C/c2ccc(N(CC)CC)cc2OC)SC1=Nc1ccc(C)cc1 (centres undefined)	22
O=C(NC1CCCC1)c1ccc(Cl)cc1	1
O=C1/C(=C/c2ccc(Cl)cc2)COc2ccc3ccccc3c21	15
COc1cc(OC)cc(C(=O)N2CCN(Cc3ccc([N+](=O)[O-])cc3)CC2)c1	-3
CCOc1ccc(N=C(N)N=C2N=C(CSc3nnc(C)s3)CC(=O)N2)cc1	-6
Cc1cc(/C=C2\C(=O)NC(=S)N(c3cccc(Cl)c3)C2=O)c(C)n1-c1sc2c(c1C(=O)Nc1ccccc1)CCCC2	8
SMILES	RBX1-CUL1 inh
COc1cc(/C=C2\C(=O)NN(c3ccccc3)C2=O)cc(Cl)c1OCc1ccccc1C	19
Cc1ccc(C(=O)OCC#CCSc2nc3ccccc3n2C)cc1	-2
O=C(O)c1ccnc(SCC(=O)c2ccccc2)c1	6
CN(C)c1ccc(/C=C\c2ccccc2)cc1	4
N#C/C(=N\O)c1nc(-c2ccc(F)cc2)cs1	0
CC(=O)C1C(C)=NC(SCC#N)=C(C#N)C1c1ccccc1 (centres undefined)	4
O=C1NN(c2ccc(Cl)c(Cl)c2)C(=O)/C1=C/c1cc(Br)ccc1O	73*
CC(C)c1ccc(/C=C2\SC(=O)N(Cc3ccc(F)cc3)C2=O)cc1	5
CC1=NC(C(F)(F)F)(C(F)(F)F)C2C(=O)NC(=O)N(c3ccc(Cl)cc3)C2=N1 (centres undefined)	3
O=C(O)c1cccnc1SCc1c(F)c(F)c(F)c(F)c1F	13
CCN(CC)c1ccc(/C=C2\SC(=Nc3ccc(Cl)c(Cl)c3)NC2=O)o1	29*
CCN=C1CC=CC=C(C(=O)/C=C/c2ccc(C(F)(F)F)cc2)C1=O	-9
Cc1ccc(NC(=O)CN2C(=O)S/C(=C\c3ccccn3)C2=O)cc1C	0
Cc1ccc(C(=O)c2coc3c2C(=O)C(=O)c2ccccc2-3)cc1	4
O=c1c(SCc2ccco2)c(SCc2ccco2)cnn1-c1ccccc1	31*
COc1ccc2c(c1)-c1nc(-n3ncc(C(=O)N4CCN(C5CCCCC5)CC4)c3C)ncc1CC2	-2
Cc1cccc(/C=C2/SC(=O)N(Cc3ccccc3C#N)C2=O)n1	-1
COc1ccc2c(c1O)SC(=O)C2	106*
CN(C(=O)CCSc1nc(-c2ccco2)cc(C(F)(F)F)n1)c1ccc(OC(F)(F)F)cc1	-8
CCOC(=O)Nc1ccc2c(c1)Nc1ccccc1[S@@]2=O	1
O=C(CCSCCC(=O)N1CCN(c2ccc(F)cc2)CC1)N1CCN(c2ccc(F)cc2)CC1	8
Cc1cc(C)nc(NS(=O)(=O)c2ccc(NC(=O)COc3ccc(Cl)cc3C)cc2)n1	3
CN(C)c1ccc(-n2cccc2/C=C2\C(=O)NC(=S)N(c3ccc(Br)cc3)C2=O)cc1	7
CCC(=O)Oc1ccc(/C=C2\N=C(c3cc(I)ccc3Cl)OC2=O)cc1OC(=O)CC	0
CCOC(=O)c1ccc(N2NC(=O)/C(=C/c3cccc(OC(=O)c4cccs4)c3)C2=O)cc1	67*
SMILES	RBX1-CUL1 inh
CN1NC2(CCOC(C)(C)C2)N(C)C1=S (centres undefined)	-15
CCSc1cnn(-c2ccccc2)c(=O)c1SCC	15
CC1=NC(=O)C(C(=O)/C=C/c2ccc3c(c2)OCO3)=C(C)C1	-7
CC(=O)c1cc(CN2CCc3[nH]nc(-c4ccccc4F)c3C2)cs1	8
CCOC(=O)c1c(C)sc(-c2c(-c3ccc4c(c3)OCCO4)[nH]c3c2c(=O)[nH]c(=O)n3C)c1O	30*
C#CCOc1ccc(/C=C/c2[nH]c(=O)[nH]c(=O)c2[N+](=O)[O-])cc1OC	3
Cc1cc(-c2n[nH]c3c2CN(C(=O)c2n[nH]c4c2CCC4)CC3)no1	6
COC(=O)[C@@H]1C[C@H](C(=O)NCc2csc(C)n2)[C@H](c2cccc(Cl)c2)N1C	6
CCOC(=O)c1c(NC(=O)c2ccc(C)cc2)sc2c1CCCCC2	-1
C=CCOc1ccc(/C=C2\C(=O)NC(=S)N(c3cccc(Cl)c3Cl)C2=O)cc1	-2
COc1ccc(N2C(=O)/C(=C\c3ccc(OC(=O)c4cccs4)c(OC)c3)SC2=S)cc1	-9
OC(c1cccs1)C1CCN(c2nc3nonc3nc2N2CCOCC2)CC1 (centres undefined)	-3
CC1=NC(=O)C(C(=O)/C=C/c2cccc(Cl)c2Cl)=C(C)C1	4
O=C1c2ccccc2CSc2c(O)cccc21	-2
CCOC(=O)c1c(-n2c(C)cc(/C=C3\C(=O)NC(=S)N(c4ccccc4)C3=O)c2C)sc2c1CCCC2	49*
NCCNC(=O)c1c(NC(=O)c2ccccc2)sc2c1CCCC2	34*
CN(C)c1ccc(/C=C2/OC(=S)NC2=S)cc1	26*
Cn1c2ccccc2c2cc(/C=C/c3nc4ccccc4s3)ccc21	0
CC(C)c1ccc(N2C(=O)/C(=C/c3ccc(O)cc3)C(=O)NC2=S)cc1	0
O=C(O)c1nn(-c2ccccc2)c(-c2ccccc2)c1C(=O)c1ccccc1	-5
Cc1cc(C(=O)OC(CC(=O)O)C(=O)O)co1 (centres undefined)	-8
Cc1ccc(C2=Nc3ncnn3C(c3c(F)cccc3Cl)C2)cc1C (centres undefined)	7
Cc1cc(/C=C2/C(=O)NC(=S)N(c3cccc(F)c3)C2=O)c(C)n1-c1ccccc1	14
Cc1ccccc1-n1ncc(SCc2ccccc2)c(Cl)c1=O	-2
CC(=O)Nc1ccc(-n2c(C)ccc2C)cc1	2
O=C1Oc2cccnc2C(=O)C1C(c1ccc(Cl)cc1)C1C(=O)Oc2cccnc2C1=O (centres undefined)	38*
CC(C)(C)c1ccc(S(=O)(=O)c2cnc(SCC(=O)Nc3ccc(F)c(Cl)c3)[nH]c2=O)cc1	-5
COc1ccc(C(=O)CSc2nc(-c3ccccc3)c(-c3ccccc3)[nH]2)cc1	4
O=C(COc1ccc(Br)cc1/C=C1/C(=O)ON=C1c1ccccc1)Nc1ccccc1	43*

High-throughput results: PubChem BioAssay, Pan Lab, Icahn School of Medicine at Mount Sinai
